Sampled rows, rich in hits. Any-hit rate of the full collection: about 11%.
HTT cytoprotect: Huntington cell model cytoprotection by ATP luminescence. PC12 HTT-Q103 induced, cytoprotection, ATP luminescence, 40 h. AID 1471. Potency, µM (series often up to 56.4 µM), hits mostly activators. 230,000 compounds, 0.14% hits; also: nearly all actives have a fitted effect of over 45% in size
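ATP quantification (ATPlite) reports survival of PC12 cells in which tebufenozide, 100 nM final, switches on Htt exon 1 with 103 glutamines linked to GFP; compounds are titrated.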
PNC inhibitor: blocks assembly of the perinucleolar compartment | 140,000 compounds, 3.1% hits | PC3M PTB-GFP, PNC prevalence imaging, 16 h; hits give low values | activity change (PNC), negative = inhibition, % at 10 µM;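 active = readout at or below -70, meaning at least 70% loss of cells showing the perinucleolar compartment, a nuclear body marking cancer cells; inconclusive = readout between -30 and a set limit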
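Read-out is percentage of cells bearing a perinucleolar compartment, from automated 20x imaging of fixed, Hoechst-stained PC3M PTB-GFP cells. Cells were seeded 4 h, then exposed 16 h to compound (23 nl of library stock) in duplicate plates.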
HPGD block: blocks human HPGD enzyme activity; purified HPGD, NADH fluorescence kinetic, PGE2 substrate; Potency, µM, usual class: inhibitors; 150,000 compounds, 4.3% hits; AID 894; active = well fitted inhibition curve with a large enough effect, not every such curve was filed as active; inconclusive = small, poorly fitted or top-dose-only effect, or another doubt; inactive = no such curve, though single readings can be large or run the other way
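20 nM HPGD preincubated 15 min at room temperature with compound in 50 mM Tris-HCl pH 8, 0.01% Tween 20. Started with 1 mM NAD+ and 30 uM prostaglandin E2; NADH fluorescence (360/450 nm) read 5 times over 30-s intervals, last minus first.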
ALDH1A1 block: blocks purified human ALDH1A1 activity. Potency, µM (top dose mostly 75.3 µM), hits mostly inhibitors. 220,000 compounds, 7.3% hits. AID 1030. Purified ALDH1A1, NADH fluorescence, propionaldehyde substrate. P00352; active = well fitted inhibition curve with a large enough effect, not every such curve was filed as active; inconclusive = small, poorly fitted or top-dose-only effect, or another doubt; inactive = no such curve, though single readings can be large or run the other way
Target sequence (P00352 whole entry, looked up): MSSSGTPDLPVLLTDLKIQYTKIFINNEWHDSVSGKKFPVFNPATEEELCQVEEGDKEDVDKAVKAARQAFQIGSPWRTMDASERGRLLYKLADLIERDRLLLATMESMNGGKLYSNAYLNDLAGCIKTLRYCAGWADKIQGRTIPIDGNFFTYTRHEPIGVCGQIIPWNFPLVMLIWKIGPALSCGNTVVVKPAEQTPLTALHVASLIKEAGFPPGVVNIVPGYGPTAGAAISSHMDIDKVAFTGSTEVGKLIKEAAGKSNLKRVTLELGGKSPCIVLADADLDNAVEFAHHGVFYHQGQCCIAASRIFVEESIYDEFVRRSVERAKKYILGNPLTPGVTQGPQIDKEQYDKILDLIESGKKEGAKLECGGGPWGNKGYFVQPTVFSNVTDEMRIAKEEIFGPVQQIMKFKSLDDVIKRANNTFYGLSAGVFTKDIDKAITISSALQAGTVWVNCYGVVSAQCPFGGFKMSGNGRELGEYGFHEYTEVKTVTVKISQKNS
RGS12 GoLoco inh: RGS12 GoLoco-Gai1 interaction inhibition | AID 880 | 230,000 compounds, 0.44% hits | P63096 | Gai1:RGS12 GoLoco peptide FP, rhodamine, 10 min | Potency, µM (top dose mostly 61.6 µM), usual class: inhibitors; active = well fitted inhibition curve with a large enough effect, not every such curve was filed as active; inactive = no such curve, though single readings can be large or run the other way; also: nearly all actives have a fitted effect of over 30% in size
HTT aggregate: mutant huntingtin aggregation inhibition; PC12 HttQ103-GFP aggregates, Acumen cytometry, 40 h; Potency, µM (titrated, usually from 46.1 µM), actives largely listed as inhibitors; 220,000 compounds, 1.1% hits; AID 1688; also: nearly all actives have a fitted effect of over 60% in size
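PC12 cells stably carrying ecdysone-inducible HTT exon 1 Q103–GFP were induced with tebufenozide (100 nM final) and treated with library compounds in titration. GFP aggregates in lysates were counted by laser scanning cytometry.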
Hits are given with their value; 0 = inactive; ? = inconclusive; - = no result shown; [ ] = remark or other dose. Unless noted, calls follow the shape of the dose curve; as a rule, active = well fitted curve in the direction sought with a large enough effect; inconclusive = small, poorly fitted or top-dose-only effect, or another doubt; inactive = no such curve, though single readings can be large; an effect the other way counts as inactive or inconclusive.

SMILES	HTT cytoprotect	PNC inhibitor	HPGD block	ALDH1A1 block	RGS12 GoLoco inh	HTT aggregate
c1ccc2c(-c3nnc4n3CCCCC4)c[nH]c2c1	0[10 µM]	0	25.1µM	0	0	?
CCN=C(NCC)SC1CC(=O)N(c2ccccc2)C1=O (centres undefined)	0	0	0	0	0	0
O=Cc1ccc(C(=O)O)cc1	0	-	0	22.4µM	0	-
CCCn1c(/N=C/c2c[nH]c3ccccc23)nc2ccccc21	0	0	0	?	0	0
CCOC(=O)c1c(C)[nH]c(C2=NNC(=Nc3ccccc3)SC2)c1C	0[10 µM]	0	-	12.6µM	-	0
Cc1ccc(-c2noc(CSc3nnc(Cc4ccccc4)n3-c3ccc(Cl)cc3)n2)cc1	0	0	0	0	0	16µM
O=C(NC(=S)Nc1ccc(N2CCCCC2)c(Cl)c1)c1ccc2c(c1)OCCO2	?	?	?	10µM	0	0
Cc1ccc(C(=O)NCc2ccccc2)cc1Br	0[10 µM]	0	25µM	?	0	0
O=C(CSc1nc2ccc(Cl)cc2[nH]1)N1CCN(C(=O)c2ccco2)CC1	0[10 µM]	?	0	22µM	0	0
CCCCCn1c(=O)c2ccccc2n2c(CCl)nnc12	0	-	-	25µM	0	0
CCc1nnc(NC(=O)c2ccc(S(=O)(=O)N3CCCc4ccccc43)cc2)o1	0[10 µM]	0	0	0	0	8.9µM
Cc1cc(O)cc(O)c1C(=O)OC1(C)C(=O)C=C2C=C(/C=C/C(=O)O)OC=C2C1=O (centres undefined)	?	-	0	?	0	-
COc1ccc(/C=C/C(=O)NC(=S)Nc2ccc(S(=O)(=O)Nc3cc(OC)ncn3)cc2)cc1	0	-	-	28µM	0	0
O=C(OCC(=O)N1CCN(S(=O)(=O)c2ccc(Cl)cc2)CC1)c1ccc([N+](=O)[O-])o1	0[10 µM]	-	-	25µM	0	0
N#Cc1ccc(CN2CCCC3(CCN(C(=O)c4cc(C(F)(F)F)cc(C(F)(F)F)c4)CC3)C2)cc1	0	-	0	0	0	-
COC(=O)Nc1nnc(COc2ccccc2)s1	0[10 µM]	-	-	-	0	0[9.22 µM]
CCOC(=O)C1=C(N)OC2=C(C(=O)CCC2)C1c1ccc(C)s1 (centres undefined)	0	-107	0	?	0	0
CCOc1ccc(OCC(=O)N2CCOCC2)cc1	0[0.074 µM]	?	0	0	0	0
Oc1ccc(C=NCC2COc3ccccc3O2)cc1 (centres undefined)	0	0	0	17.8µM	0	0
CSc1ncnc2c1ncn2[C@@H]1O[C@@H](CO)[C@H](O)O[C@@H]1O	0[10 µM]	-	0	0[13.5 µM]	0[14.2 µM]	-
O=C(NC1CCCCCC1)C(=S)N1CCOCC1	0[10 µM]	-	-	10µM	0	0
NC(=O)N1OCC2COc3ccc4ccccc4c3C21 (centres undefined)	0	0	0	0	0	0[9.22 µM]
COc1ccc(CNCC(=O)Nc2ccccc2-n2cccc2)cc1	0[10 µM]	-	-	28µM	0	0
O=C(c1ccncc1)N1N=C(C2CCCCC2)CC1(O)C(F)(F)F (centres undefined)	?	-	-	0	0	?
COc1ccc(-n2cnnc2SCC(=O)N2CCN(c3ccccc3)CC2)cc1	0	?	0	?	0	0
SMILES	HTT cytoprotect	PNC inhibitor	HPGD block	ALDH1A1 block	RGS12 GoLoco inh	HTT aggregate
COc1ccc(CNC(=O)C2CC(=O)N(c3ccc(OCC(=O)N4CCCCC4)cc3)C2)cc1 (centres undefined)	0	0	14µM	?	0	0
CCOC(=O)c1ccc[n+](C(C)C(=O)c2ccc(-c3ccccc3)cc2)c1 (centres undefined)	0[10 µM]	0	0	5.6µM	0	?
Cc1ccc(CSCC(=O)NN=C2CCN(C)CC2)cc1	-	0	0	?	0	0
Cc1cccc(NC(=S)NNC(=O)Cc2ccccc2)c1	0[10 µM]	0	0	39.8µM	0	0
COc1ccc(-n2nnnc2SCC(=O)N2CCCc3ccccc32)cc1OC	0[1.9 µM]	0	0	25.1µM	0	0
S=c1[nH]nc(CSCc2ccccc2Cl)n1C1CCCCC1	-	-	-	?	0	0
N#CCC(=O)N/N=C/c1coc2ccccc2c1=O	0[10 µM]	-	-	-	0	0[9.22 µM]
CSc1ccccc1C(=O)N1CCN(c2cccc(Cl)c2)CC1	0	-	-	0	0	?
CC1CC(C)CN(S(=O)(=O)c2ccc(C(=O)Nc3nnc(-c4cccs4)o3)cc2)C1 (centres undefined)	0	0	0	0	0	7.9µM
CCOc1cc(CNc2ccc(N(C)C)cc2)cc(Br)c1OCC(=O)NC(C)(C)C	0[10 µM]	?	0	3.2µM	0	0
O=C(C1CC1)N1CCN(C(c2ccccc2)c2ccccc2)CC1	0	0	0	1.1µM	0	0
O=c1[nH]c(=S)c2[nH]c(=O)n(-c3ccccc3)c2[nH]1	0[10 µM]	-	0	0[13.5 µM]	0[14.2 µM]	-
Cc1ccc(CNC(=O)CSc2ccc(-c3ccco3)nn2)cc1	0[10 µM]	0	0	14µM	0	0
CCCOC(=O)c1ccc(NC(=O)CSC2=Nc3ccccc3C3CC=NN23)cc1 (centres undefined)	0	0	?	32µM	0	0[9.22 µM]
Cc1[nH]c2ccccc2c1/C=C/C(=O)c1ccncc1	3.98µM	-	-	-	0	0[9.22 µM]
Cc1ccc(C(=O)N2CCC(Cc3ccccc3)CC2)cc1[N+](=O)[O-]	0	-	-	14µM	0	?
S=c1[nH]nc(-c2ccccn2)n1/N=C/c1ccc(Br)s1	0[10 µM]	0	7.9µM	?	0	0
CCCn1c(=O)c(Cc2ccccc2)c(O)c2ccccc21	0[0.074 µM]	0	?	?	0	0
CC(=O)OCC1OC(C#Cc2ccccc2)C=CC1O (centres undefined)	0[10 µM]	-	-	0[13.5 µM]	-	-
Cc1cc(S(=O)(=O)NCc2ccccc2)ccc1OCC(=O)NCC1CCCO1 (centres undefined)	0	-	-	0	0	?
Cc1ccc(NS(=O)(=O)c2cc(C(=O)O)ccc2Cl)c(C)c1	0[0.074 µM]	0	0	0	0	0
Cc1ccc(CCCOC(=O)C[N+]2(C)CCOCC2)cc1	0	?	0	0	10µM	0
CCCCn1c(/N=C/c2ccc(N(C)C)cc2)nc2ccccc21	0[10 µM]	0	0	2.82µM	0	0
COC(=O)c1c(NC(=O)CN2CCC3(O)CCCCC3C2c2ccc(F)cc2)sc(C)c1C (centres undefined)	0[10 µM]	0	0	25.1µM	0	0

Source: PubChem BioAssay (National Center for Advancing Translational Sciences (NCATS))
